Molecules are shown by their SMILES. Values joined by “and” are separate entries in the source; they are usually repeats but may differ in a detail not shown here. Identical values can stand only once. Results filed as inconclusive are left out. The source holds several records for some structures; these can differ, active in one and inactive in another. Active and inactive are the calls of the source. Calls follow the shape of the dose curve; as a rule, active = well fitted inhibition curve with a large enough effect; inconclusive = small, poorly fitted or top-dose-only effect; inactive = no such curve, though single readings can be large or run the other way.
% is scaled to controls: 0 for no effect and ±100 for the full control effect; potency is read from the fitted curve at half-maximal effect.

This assay can be described thus: Primary qHTS for inhibitors of nuclear receptor binding SET domain protein 2 (NSD2) in an RCH-ACV wild type WT cells (2C) (AID 1645877). Also: nearly all actives have a fitted effect of over 70% in size. The following applies: RCH-ACV (leukaemia line) NSD2 WT (2C) viability, CellTiter-Glo, 72 h; series mostly up to 44.9 µM; activity change, negative = cell killing: at the top concentration. Background: In qHTS, concentration-response curves come from the screen itself.
Regarding `CN(C)CCC(c1ccccc1)c1ccccn1` (stereo not drawn), the Potency result was “inactive”. Same read-out and setting: the same measure for `CC1=C(/C=C/C(C)=C/C=C/C(C)=C/C(=O)Nc2ccc(O)cc2)C(C)(C)CCC1`: 1.88 µM (active) and 2.95 µM (active). Turning to `O=C(O)CCc1nc(-c2ccccc2)c(-c2ccccc2)o1`, the Potency entry is “inactive”. For the molecule `O=c1cc(-c2cccc3c2Sc2ccccc2S3)oc(N2CCOCC2)c1`, the Potency is 11.6 µM (active) and 11.8 µM (active). Same read-out and setting: the same measure for `CC(C)NCC(O)COc1cccc2[nH]ccc12` (stereo not drawn): “inactive”.

Consider `CC/C(=C(\c1ccccc1)c1ccc(OCCN(C)C)cc1)c1ccccc1`, for which the Potency was 17.1 µM (active).

As to `CCCCCNC(=O)N1CCC(CN(Cc2ccc(Cl)cc2)Cc2ccc([N+](=O)[O-])s2)C1` (stereo not drawn), the “activity change, negative = cell killing” value was -15% (inactive). `O=c1cc(N2CCOCC2)oc2c(-c3cccc4c3sc3ccccc34)cccc12`: the Potency was 2.63 µM (active). For `NC(N)=Nc1nc(CSCC/C(N)=N/S(N)(=O)=O)cs1`, the “activity change, negative = cell killing” value is 4.61% (inactive). Still for that read-out and setting: the same measure for `N[C@@]1(C(=O)O)CS(=O)(=O)[C@H]2[C@H](C(=O)O)[C@H]21`: 8.67% (inactive). As to `Clc1ccc(C(c2ccc(Cl)cc2)n2cc[n+](CC(OCc3ccc(Cl)cc3Cl)c3ccc(Cl)cc3Cl)c2)cc1` (stereo not drawn), the Potency is 5.25 µM (active).

For the molecule `CO[C@@H](C(=O)N1Cc2[nH]nc(NC(=O)c3ccc(N4CCN(C)CC4)cc3)c2C1)c1ccccc1`, the Potency is 58 nM (active) and 52.5 nM (active). `COc1ccccc1N1CCN(CCCNc2cc(=O)n(C)c(=O)n2C)CC1`: the “activity change, negative = cell killing” value is 0.248% (inactive).

Turning to `Cc1cnc(C(=O)O)c[n+]1[O-]`, the outcome was inactive. For the molecule `CCN(CC)C(=O)c1ccc(O)c(OC)c1`, the “activity change, negative = cell killing” value was -5.79% (inactive). Turning to `O=c1cc(-c2ccccc2)oc2cc(O)c(O)c(O)c12`, the Potency is 23.5 µM (active). With `CCN(CC)CCNC(=O)c1ccc(N)cc1`, the Potency entry is “inactive”. Consider `Cc1ccc(F)c(NC(=O)Nc2ccc(-c3cccc4[nH]nc(N)c34)cc2)c1`, for which the Potency is 8.33 µM (active). On the same count and under the same terms, the result for `CC[C@@]1(O)C[C@H](O[C@H]2C[C@H](N(C)C)[C@H](O[C@H]3C[C@H](O)[C@H](O[C@H]4CCC(=O)[C@H](C)O4)[C@H](C)O3)[C@H](C)O2)c2c(cc3c(c2O)C(=O)c2c(O)cccc2C3=O)[C@@H]1C(=O)OC` reads 1.18 µM (active); that for `O=C(O)Cc1cccc2ccccc12`, “inactive”; that for `CC(C)(Cc1ccc2ccccc2c1)NC[C@@H](O)COc1cccc(Cl)c1C#N`, 6.61 µM (active). In the case of `O=C(O)c1c(Cl)c(Cl)c(Cl)c(Cl)c1-c1c2cc(I)c(=O)c(I)c-2oc2c(I)c(O)c(I)cc12`, the Potency was 9.34 µM (active). For the molecule `CC(=O)O[C@]1(C(C)=O)CC[C@H]2[C@@H]3C=C(Cl)C4=CC(=O)[C@@H]5C[C@@H]5[C@]4(C)[C@H]3CC[C@@]21C`, the “activity change, negative = cell killing” value is -12.8% (inactive). Consider `Clc1ccc(Cn2c(CN3CCCC3)nc3ccccc32)cc1`, for which the Potency entry was “inactive and 18.6 µM (active)”. On to `CCN1CCC[C@H]1CNC(=O)c1cc(S(N)(=O)=O)ccc1OC`, for which the Potency result is “inactive”. Take `CC1(C)Cc2c(sc(NC(=S)NC(=O)c3ccccc3)c2C(=O)O)CO1`: the “activity change, negative = cell killing” value was -17.7% (inactive). Take `CCOC(CN1C(=O)[C@](CC(=O)Nc2ccc(C)cc2)(NC(=O)Nc2ccc(C)cc2)c2ccccc21)OCC`: the Potency is 6.61 µM (active). As to `COC(=O)[C@@H]1[C@H]2C[C@H]3c4[nH]c5ccccc5c4CCN3C[C@@H]2CC[C@@H]1O`, the “activity change, negative = cell killing” value was -0.469% (inactive). On the same count and under the same terms, the same measure for `COC1CCC(N(C(=O)C2CCC(C)CC2)c2cc(C3=CCCCC3)sc2C(=O)O)CC1` (stereo not drawn): -6.16% (inactive). With `COc1ccc(-c2cc(=O)c3c(O)cc(O)cc3o2)cc1O`, the Potency is 14.8 µM (active). For `O=C(NOCC(O)CO)c1cc(Br)c(F)c(F)c1Nc1ccc(I)cc1F` (stereo not drawn), the Potency is 20.9 µM (active).

For the molecule `CCc1ccc(OCc2ccccc2C(=O)Nc2ccc3nc(C)cc(N)c3c2)cc1`, the Potency is 2.95 µM (active). For `N[C@H](CSC(c1ccccc1)(c1ccccc1)c1ccccc1)C(=O)O`, the “activity change, negative = cell killing” value is -6.92% (inactive). Consider `N#C[C@H]1C[C@H]2C[C@@H]2N1C(=O)[C@@H](N)C12CC3CC(CC(O)(C3)C1)C2`, for which the “activity change, negative = cell killing” value was 5.39% (inactive). As to `CCCCCCCCCCCC1=C(O)C(=O)C=C(O)C1=O`, the call was inactive.

On to `COc1ccc(-n2c(C)c([N+](=O)[O-])c3ccc(O)cc32)cc1`, for which the “activity change, negative = cell killing” value was -23.7% (inactive). `CCCNC(=O)NS(=O)(=O)c1ccc(Cl)cc1`: the Potency entry was “inactive”. Regarding `N#Cc1ccc(NC(=O)Nc2ccccc2Br)c2n[nH]nc12`, the “activity change, negative = cell killing” value is 7.31% (inactive).

The record behind these values is PubChem BioAssay (NCATS).
